# Compound activity as filed in PubChem BioAssay.
# HP1b chromo inh = HP1-beta chromodomain-methylated histone interaction inhibition. P83916. AlphaScreen HP1-beta / biotin-H3K9me3 peptide binding. Potency, µM (doses to about 114 µM), for the others: at the top dose activity change, negative = inhibition, actives largely listed as inhibitors. 390,000 tested, 0.56% active; further: nearly all actives have a fitted effect of over 70% in size
#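 Compound inhibition of the preformed complex between 50 nM HP1-beta and 50 nM biotinylated H3K9me3 peptide was read by AlphaScreen. Buffer was PBS pH 7.4 with 0.01% Tween-20. Incubations ran 30 min at room temperature, with 10 ug/mL donor/acceptor beads.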
# G9a inh = inhibitors of human histone lysine methyltransferase G9a | Potency, µM (series often up to 102 µM), for the others: at the highest dose activity, negative = inhibition, usual class: inhibitors | Q96KQ7 | 350,000 tested, 8.8% active | G9a H3K9 monomethylation, AlphaScreen, 2 h | AID 504332; further: on the % scale 0 is the no-effect control and ±100 the full control effect; nearly all actives have a fitted effect of over 75% in size
#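 AlphaScreen detection with an anti-monomethyl H3K9 antibody quantified product after a 2 h room-temperature reaction containing 500 nM biotinylated H3K9 peptide, 20 µM SAM and 20 nM enzyme, which had been preincubated 15 min with compound.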
# PLK1 PBD inh = inhibitors of human PLK1 polo-box domain binding; P53350; Plk1 PBD binding of FITC phosphopeptide, fluorescence polarization; Potency, µM, for the others: max response, negative = inhibition, hits mostly inhibitors; 360,000 tested, 2.8% active; AID 720504; further: series mostly up to about 57 µM; on the % scale 0 is the no-effect control and ±100 the full control effect; nearly all actives have a fitted effect of over 65% in size
# Sfp inh = blocks B. subtilis Sfp PPTase activity; Q9F4F7; Potency, µM, without a hit: largest response in the series, negative = inhibition, usual class: inhibitors; 310,000 tested, 3.5% active; AID 1490; Biochemical Sfp PPTase activity, qHTS;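 further: the enzyme is Sfp with the accession as filed and its product quenches rhodamine fluorescence; 0% = enzyme reaction without inhibitor and -100% = no enzyme wells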
#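 Reaction rates are the 30-min fluorescence difference (ex 525, em 598 nm) in wells containing 15 nM Sfp, 5 uM rhodamine-CoA and 12.5 uM BHQ-2-YbbR at pH 7.6 with 10 mM MgCl2.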
# BAZ2B block = blocks human BAZ2B; AlphaScreen BAZ2B-H3K14Ac peptide displacement; Potency, µM (series often up to 114 µM), for the others: at the top dose activity change, negative = inhibition, usual class: inhibitors; 360,000 tested, 4.4% active; Q9UIF8; further: on the % scale 0 is the no-effect control and ±100 the full control effect; nearly all actives have a fitted effect of over 60% in size
#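 Compounds, titrated to a top concentration of 110 uM, were incubated 30 min at room temperature with preformed BAZ2B/acetyl-K14 H3 peptide complex (50 nM each). Proximity signal was measured by AlphaScreen after 20 min with beads.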
# JMJD2A Tudor = blocks the human JMJD2A Tudor domain; AlphaScreen JMJD2A-Tudor / H3K4me3 peptide binding; 390,000 tested, 4.4% active; AID 504339; Potency, µM (top dose mostly 114 µM), inactives show top-dose activity change, negative = inhibition, most hits filed as inhibitors; further: on the % scale 0 is the no-effect control and ±100 the full control effect; nearly all actives have a fitted effect of over 50% in size
# Target sequence (O75164 whole entry, looked up, the tested form may be a part): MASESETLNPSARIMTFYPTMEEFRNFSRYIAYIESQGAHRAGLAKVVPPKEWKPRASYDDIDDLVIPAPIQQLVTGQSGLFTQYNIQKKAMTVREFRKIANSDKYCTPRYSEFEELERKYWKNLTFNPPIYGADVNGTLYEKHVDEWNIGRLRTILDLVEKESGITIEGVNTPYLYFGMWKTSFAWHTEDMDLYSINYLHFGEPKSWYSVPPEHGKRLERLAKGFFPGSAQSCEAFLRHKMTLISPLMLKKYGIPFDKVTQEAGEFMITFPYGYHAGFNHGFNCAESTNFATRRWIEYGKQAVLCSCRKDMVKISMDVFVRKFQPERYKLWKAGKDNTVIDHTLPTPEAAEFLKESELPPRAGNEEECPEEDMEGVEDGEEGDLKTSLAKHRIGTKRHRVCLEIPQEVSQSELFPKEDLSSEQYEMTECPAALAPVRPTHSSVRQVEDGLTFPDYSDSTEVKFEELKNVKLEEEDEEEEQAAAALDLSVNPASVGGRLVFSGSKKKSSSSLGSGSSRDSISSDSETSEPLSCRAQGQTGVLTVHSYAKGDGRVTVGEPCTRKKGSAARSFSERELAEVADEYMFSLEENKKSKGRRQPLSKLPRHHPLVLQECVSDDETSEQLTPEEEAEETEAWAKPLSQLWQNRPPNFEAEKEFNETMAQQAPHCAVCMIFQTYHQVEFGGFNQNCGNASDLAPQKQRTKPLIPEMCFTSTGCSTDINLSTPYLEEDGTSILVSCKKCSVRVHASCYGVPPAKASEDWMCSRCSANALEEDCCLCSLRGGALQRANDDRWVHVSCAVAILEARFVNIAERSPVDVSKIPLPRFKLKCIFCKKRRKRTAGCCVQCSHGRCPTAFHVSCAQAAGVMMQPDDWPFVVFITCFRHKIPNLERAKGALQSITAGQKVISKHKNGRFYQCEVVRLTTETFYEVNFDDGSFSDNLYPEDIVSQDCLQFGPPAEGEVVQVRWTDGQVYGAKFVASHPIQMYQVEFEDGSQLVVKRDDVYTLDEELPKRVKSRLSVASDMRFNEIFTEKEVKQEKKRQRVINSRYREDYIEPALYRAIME
# Starred values were filed as active, the others as inactive; ? = inconclusive; . = not tested or not shown; ! = not active in a repeat; [ ] = another dose, or the depositor's remark. Compounds with a hit are over-represented: about 12% of the library has one in this group of screens. The call rests on the fitted dose curve; in most records, active means well fitted curve in the direction sought with a large enough effect; inconclusive means small, poorly fitted or top-dose-only effect, or another doubt; inactive means no such curve, though single readings can be large; an effect the other way counts as inactive or inconclusive. Potency means the concentration at half of the fitted maximal effect.
SMILES,HP1b chromo inh,G9a inh,PLK1 PBD inh,Sfp inh,BAZ2B block,JMJD2A Tudor
O=C1/C(=C/c2ccc(O)c(O)c2)SC(=S)N1Nc1ccccc1,7.1µM*,10µM*,8%,-8%,3.5µM*,10µM*
O=C(Cn1cnc2scc(-c3cccc([N+](=O)[O-])c3)c2c1=O)NCc1ccco1,?,11%[59 µM],?,?,45µM*,22µM*
Cn1c(SCC(=O)c2cc(Cl)c(Cl)s2)nnc1-c1ccco1,-5%,?,21µM*,18µM*,-32%,?
Cc1ccc(S(=O)(=O)N2CC(O)CC2C(=O)OCC(=O)Nc2ccc([N+](=O)[O-])cc2C(F)(F)F)cc1C (stereo not given),8%,.,-3%,.,.,-21%
CCOC(=O)N1CCN(C(=O)C[C@@H]2C[C@@]3(C(=O)OCC)CCCC=C3N(Cc3ccc4c(c3)OCO4)C2=O)CC1,.,.,-10%,.,.,.
Cc1ccc2c(c1)N(C(=O)CCC(=O)NCc1ccccc1Cl)CC(C)O2 (stereo not given),38%,-4%[59 µM],.,.,-16%,-23%
CCCOc1cccc(C2C(C(=O)c3ccc(C)o3)=C(O)C(=O)N2c2nc(C)c(C(C)=O)s2)c1 (stereo not given),8%,16µM*,?,-19%,56µM*,-27%
CCOc1ccc(CN(C)CC(=O)Nc2cccc3ccccc23)cc1OC,?,7.1µM*,2%,?,.,0.79µM*
CCOc1cc(CNC(=O)c2cc(-c3ccccc3)n[nH]2)cc(OCC)c1OCC,18%,9%[59 µM],.,.,-18%,-14%
C[C@H]1CN([C@@H](C)CO)C(=O)c2cc(C#Cc3ccccn3)cnc2O[C@@H]1CN(C)Cc1ccccc1,.,.,3%,.,.,.
COc1ccccc1C(CNc1ccc(S(=O)(=O)N2CCCC2)cc1[N+](=O)[O-])N(C)C (stereo not given),?,-49%,0%,9%,?,?
N#C[C@@H]1[C@@H]2C(=O)N(c3ccc4c(c3)OCCO4)C(=O)[C@@H]2C2c3ccccc3C=CN21 (stereo not given in full),.,7.9µM*,.,-5%,-27%,.
O=C(CC1C(=O)NCCN1Cc1ccc(F)cc1)NC1CCCCCCC1 (stereo not given),35%,50µM*,-11%,-6%,-23%,9%
O=C(NN=Cc1ccccc1C(=O)O)C(=O)NN=Cc1ccccc1C(=O)O,12%[57 µM],.,5%,.,.,50µM*
CC1=NN(C(N)=S)C(=O)C1N=Nc1ccc([N+](=O)[O-])cc1 (stereo not given),?,79µM*,-7%,1%,-34%,?
CS(=O)(=O)c1ccc(C(=O)OCC#CCSc2nnc(-c3cccc4ccccc34)o2)cc1,.,.,.,.,.,-19%
Cn1c(=O)n(C)c2cc(NC(=O)CSc3nnc(-c4ccccc4O)n3-c3ccccc3)ccc21,20%,-7%[12.7 µM],0%,15%,50µM*,-14%
C=CCNC(=S)Nc1ccc(Cl)cc1,17%,24%,13µM*,23%,-5%,-5%[11.4 µM]
Fc1ccc(CNc2ccc(CNc3ncn[nH]3)cc2)cc1,5%,8%,-1%,6%,-32%,-30%
CN(C)CCN(C(=O)c1ccc(S(=O)(=O)N(C)c2ccccc2)cc1)c1nc2cc3c(cc2s1)OCCO3,-11%,40µM*,2%,1%,?,?
COc1ccc(NC(=O)CN(C)C(C)C(=O)N2CCCCC2)cc1 (stereo not given),-50%,?,2%,?,22µM*,0.89µM*
CCC(C)(CCN1CCOCC1)N(Cc1cc2ccccc2n(C)c1=O)C(=O)C1CCCCC1 (stereo not given),.,.,.,.,.,-14%
CCOC(=O)c1[nH]c(C)c(C(=O)OCC)c1C,16%,-23%,-5%,-6%,-29%,-28%
Cc1cccc(OCC(=O)NC2CCCC2)c1,21%,6%,-7%,-3%,-11%,3%
CC(C)CCn1c(COc2ccccc2)n[nH]c1=S,34%,1.8µM*,-4%,-9%,-19%,-12%
SMILES,HP1b chromo inh,G9a inh,PLK1 PBD inh,Sfp inh,BAZ2B block,JMJD2A Tudor
Cc1cccc(NC(=O)c2sc3nc4c(c(-c5cccs5)c3c2N)CN(C)CC4)c1,-18%,45µM*,-28%,?,?,?
COc1ccc(C(C)=O)cc1CSc1nnc(Nc2ccc(C)cc2C)s1,-9%,35µM*,-13%,7%,-20%,?
O=[N+]([O-])c1ccccc1CN1CCN(S(=O)(=O)c2ccccc2)CC1,?,.,0%,.,.,20µM*
S=C(Nc1cccnc1)NC1CCCC1,-14%,16µM*,?,-5%,3%,-24%
O=C(NCc1ccccn1)c1ccc(CS(=O)(=O)Cc2ccc(Cl)cc2)o1,43%,-15%,-5%,4%,-1%,-5%
CCOC(=O)N(C)OC(=O)Nc1ccc(Cl)c(Cl)c1,?,?,2.1µM*,11%,.,-15%
Cc1ccc(-c2ccc(CCC(=O)O)n2-c2ccc(C)c(Cl)c2)cc1,-19%,13µM*,.,.,?,?
Cc1nnc(SCC(=O)Nc2sccc2C(N)=O)s1,28%,?,-18%,.,4%,-9%
Cc1noc(C)c1-c1ccc2ncnc(NCc3ccccc3Cl)c2c1,.,.,.,-7%,.,-23%
COc1ccccc1-c1nnc(NC(=O)c2ccc(S(=O)(=O)N(C)C)cc2)o1,51%,28%,-9%,-7%,?,-20%
O=C1c2cccc3c([N+](=O)[O-])ccc(c23)C(=O)N1c1nccs1,14%,?,-11%,15%,0%,-10%
COC1CCN(Cc2c(C(=O)N3CCN(C4CCCCC4)CC3)nc3ccccn23)CC1,28%,.,-9%,-10%,-12%,-6%
Cc1ccc(O)c(-n2nc3ccccc3n2)c1,69%,17%[12.7 µM],-10%,-3%,-2%,15%
NC(=O)c1c(NC(=O)C2CCCO2)sc2c1CCC2 (stereo not given),13%,7%,-4%,0%,3%,-24%
Cc1[nH]n2c(=O)cc(-c3ccc([N+](=O)[O-])cc3)nc2c1-c1ccccc1,-57%,.,?,.,.,50µM*
O=c1c(C(c2ccc(Cl)cc2)c2c(O)nc3n(c2=O)CCCS3)c(O)nc2n1CCCS2,50%,-48%,?,-10%,-16%,-11%
CCN(C(=O)CSc1nnc(Cn2nnc3ccccc32)o1)c1nc(C)cs1,-4%,?,?,20µM*,15%,-3%
Cc1cc(C(=O)COC(=O)c2cccnc2Cl)c(C)n1-c1c(C)n(C)n(-c2ccccc2)c1=O,41%,11%,?,23%,-5%,-16%
Cc1cccc(N(Cc2ccccc2)C(=O)c2ccccc2S(C)(=O)=O)c1,20%,.,-13%,-2%,-6%,-14%
COc1ccc(C(=O)Nc2cc(C(C)=O)c(C)oc2=O)cc1,47%,35µM*,-4%,?,-20%,-6%
